Laboratory results taken from the supplement of paper PMC3334620.
The full ranking holds about 33,000 sequences; the median of “E-score (-0.5 to 0.5)” is about -0.032, and the highest 2% start at about 0.36. The entries come from a sample that favours the highest values as a whole.

molecular target: T1, Sko1 (UniProt Q02100); experiment: PBM E-score (8-mer binding enrichment) (E-score (-0.5 to 0.5)); higher = stronger / more preferred TF binding; settings: protein concentration: 200 nM; construct: GST-full length
T1 sequence: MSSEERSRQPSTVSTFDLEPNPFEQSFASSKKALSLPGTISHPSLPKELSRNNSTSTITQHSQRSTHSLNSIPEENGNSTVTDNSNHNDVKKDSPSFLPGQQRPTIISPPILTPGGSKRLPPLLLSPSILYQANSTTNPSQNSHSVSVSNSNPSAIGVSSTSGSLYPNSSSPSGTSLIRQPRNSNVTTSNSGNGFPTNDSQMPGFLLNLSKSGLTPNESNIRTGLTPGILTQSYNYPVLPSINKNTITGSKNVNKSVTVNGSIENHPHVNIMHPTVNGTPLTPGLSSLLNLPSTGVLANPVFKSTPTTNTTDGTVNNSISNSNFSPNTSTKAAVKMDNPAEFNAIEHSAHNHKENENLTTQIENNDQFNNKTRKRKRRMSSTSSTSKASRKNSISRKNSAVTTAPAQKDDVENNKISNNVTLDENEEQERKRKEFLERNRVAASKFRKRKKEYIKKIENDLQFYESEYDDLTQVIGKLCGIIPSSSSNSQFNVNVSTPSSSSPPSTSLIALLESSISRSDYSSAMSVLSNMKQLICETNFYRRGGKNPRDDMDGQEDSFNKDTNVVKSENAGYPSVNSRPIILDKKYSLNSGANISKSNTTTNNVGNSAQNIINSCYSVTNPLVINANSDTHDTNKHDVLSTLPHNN
Summary of the method: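 Yeast transcription factors carrying a GST tag, as full-length proteins or DNA-binding domains, were produced by PURExpress in vitro transcription/translation. About 100-200 nM protein was applied to universal all-10-mer Agilent arrays, double-stranded by primer extension on fresh or once-stripped slides. Bound protein was detected with fluorescent anti-GST, and scans were normalised with masliner. The Universal PBM Analysis Suite gave each ungapped eight-base word, pooled with its reverse complement, an E-score, a modified Wilcoxon-Mann-Whitney statistic.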

| Sequence | PBM E-score |
| --- | --- |
| CCAGTGGG | -0.107 |
| GTGAAGGA | -0.0285 |
| CGTGACGC | 0.422 |
| CTGTCATC | 0.0473 |
| ACGCTCAA | 0.0466 |
| TACGTGAA | 0.425 |
| CCGTATGA | 0.135 |
| GAGGTAAC | 0.0793 |
| GGTAATGA | 0.115 |
| ACGCACAA | 0.262 |
| GCGGTTAA | -0.186 |
| GACATCAA | 0.275 |
| AGGTAAGG | -0.0698 |
| CACGTACG | 0.406 |
| GTTGACGA | 0.212 |
| CGCCCGGA | -0.211 |
| CTTTGGAA | -0.0181 |
| ATGACATG | 0.357 |
| ACGTGGTG | 0.376 |
| AATCTGCC | -0.0515 |
| AGTAATCC | 0.0657 |
| ATGTACAT | 0.32 |
| CTTAAAGA | 0.00637 |
| AGCGTAAA | 0.189 |
| AAGGGAAG | 0.0269 |

| Sequence | PBM E-score |
| --- | --- |
| ACGCAGCC | 0.0962 |
| GCCTGTCA | -0.157 |
| GCATCAGA | 0.113 |
| ACGCCATC | 0.376 |
| AGTACGTA | 0.474 |
| CATTACGG | 0.292 |
| ACGTAAAC | 0.459 |
| AAATTACG | 0.439 |
| GAAGCACC | -0.0674 |
| CGTAACCA | 0.389 |
| CTTCCTGC | -0.256 |
| AGATTTGA | 0.144 |
| CCGACGTA | 0.415 |
| AGACGTTC | 0.125 |
| CAACATCA | 0.294 |
| AACCGCTT | -0.113 |
| CGACGTGA | 0.344 |
| ATCATGAA | 0.126 |
| GTACCTGA | 0.16 |
| GCCAGTGA | -0.0654 |
| ATGGCGTC | 0.392 |
| CCGTAAAA | 0.053 |
| ATGCGTAC | 0.291 |
| AGTCATGA | 0.0664 |
| ACGTATCG | 0.452 |

| Sequence | PBM E-score |
| --- | --- |
| CATTGAGG | -0.021 |
| GAGTATAC | 0.192 |
| AAGAAGTG | -0.0945 |
| GAACGTAC | 0.254 |
| GAAGGAAC | -0.138 |
| CCGTGGTC | -0.235 |
| ACGGTCTG | -0.0646 |
| ACCAACTG | -0.0438 |
| CCGGATTC | -0.0976 |
| GACGTACC | 0.433 |
| TATACGCA | 0.411 |
| CAATTACC | 0.156 |
| CTGGCGCC | -0.181 |
| AGCTTTGC | -0.179 |
| GGCAGCAC | -0.103 |
| ACAACGCC | 0.0338 |
| ACCCGTGA | 0.0498 |
| AGTCATCA | -0.103 |
| AAGGATCG | 0.0147 |
| TACGAATA | 0.383 |
| CAGACCGC | -0.156 |
| CCTCACAG | -0.175 |
| GCAGCGGC | -0.178 |
| ACGCCAAA | 0.0451 |
| CACGTTAA | 0.244 |

| Sequence | PBM E-score |
| --- | --- |
| AAAGAACT | -0.0725 |
| CATCATCA | 0.361 |
| CAAACGTG | 0.272 |
| TCTGGCAA | -0.261 |
| CTGGCAAC | -0.23 |
| CCCGTAGC | -0.291 |
| AACGTGAA | 0.14 |
| AAACGTCC | 0.13 |
| CAGACCAC | -0.0177 |
| ACTCGAAA | 0.0248 |
| CGTAGGTC | 0.284 |
| ACCGTATA | 0.0367 |
| ACACATAA | 0.262 |
| ACATGACT | -0.0468 |
| CCGTGTAA | -0.0449 |
| GGATTCTA | -0.0972 |
| AACTACGT | 0.455 |
| GCGCAACC | -0.162 |
| GCGTTTTA | 0.125 |
| GTTACGAA | 0.378 |
| GTCTTTAA | 0.178 |
| AGTAATAG | 0.264 |
| ACACTCAG | -0.0491 |
| ATGATGTG | 0.379 |
| CTCATTAA | 0.0254 |

| Sequence | PBM E-score |
| --- | --- |
| AGGCAAGC | -0.126 |
| TTACGAAA | 0.396 |
| ACTACGAG | 0.162 |
| CGTCAAAC | 0.253 |
| AATTCGTA | 0.386 |
| AGTAACAC | -0.0531 |
| GAGGTTCC | -0.182 |
| ACGTAGGA | 0.446 |
| CATAATAG | 0.116 |
| ACGATAGT | 0.295 |
| ACTTAAGC | 0.032 |
| AGGCCAGG | -0.292 |
| ACGTTTGG | 0.296 |
| CCACGTTC | 0.0509 |
| GCGCAACA | 0.175 |
| CCGTCAGA | -0.0558 |
| CCGAGATA | 0.00305 |
| CACGCACG | 0.204 |
| ACGTGCAC | 0.355 |
| AGTATGCA | -0.0795 |
| CGGAAGGA | -0.178 |
| CAACGCAG | -0.0699 |
| AATCACGT | 0.429 |
| AACGTATA | 0.406 |
| CAATGACA | 0.229 |

| Sequence | PBM E-score |
| --- | --- |
| GTACATCA | 0.366 |
| CTCACTAA | 0.118 |
| TACGTAGA | 0.452 |
| ACTACGGA | -0.036 |
| GGCCCCTA | -0.188 |
| ATCACGTA | 0.465 |
| CTTAATGC | 0.0192 |
| CAAGATTA | 0.11 |
| CCGTGTTC | -0.0799 |
| TGACATCA | 0.466 |
| ACTTTACA | 0.158 |
| ATCTGGGA | -0.147 |
| CCAAACCG | -0.149 |
| AATGCTTA | -0.1 |
| AACGTTAC | 0.321 |
| CAAAGGGC | -0.252 |
| CTTAAGCA | -0.0027 |
| AGTCACTC | -0.0377 |
| ATTCAAGC | 0.106 |
| AGATTACC | 0.108 |
| GGTCACAA | -0.151 |
| CTGACGAA | 0.373 |
| ATAGCCTA | -0.0632 |
| CAAACCAA | -0.0239 |
| CGTTTACA | 0.138 |

| Sequence | PBM E-score |
| --- | --- |
| CATTGCAG | 0.0387 |
| ATGTGACG | 0.44 |
| GCTAGAGA | -0.0277 |
| AGTTAGCG | 0.113 |
| AAATTGGA | 0.0977 |
| TGTCATAA | 0.325 |
| ACTGCACA | -0.0526 |
| ACGCGTAT | 0.389 |
| CCGACGGA | -0.237 |
| ACGTAAAA | 0.463 |
| CATACGAA | 0.308 |
| GTTACGCA | 0.417 |
| TACGCGCA | 0.209 |
| AATTGCGA | 0.0547 |
| CTTCTCTA | -0.284 |
| ACACGTGA | 0.415 |
| TACACGTA | 0.453 |
| CATCGTCC | 0.0258 |
| ACGTATTA | 0.468 |
| ACACCTAC | -0.0103 |
| ATAATGGA | 0.068 |
| ATCGTAAG | 0.234 |
| ACCTGGCT | -0.232 |
